Inconclusive results are not listed. Calls of active or inactive are those of the source. Calls follow the shape of the dose curve; as a rule, active = well fitted curve in the direction sought with a large enough effect; inconclusive = small, poorly fitted or top-dose-only effect, or another doubt; inactive = no such curve, though single readings can be large or run the other way.

This is an account of results in PubChem BioAssay AID624117 (National Center for Advancing Translational Sciences (NCATS), 2012).

The assay is described as follows: qHTS Assay for Rab9 Promoter Activators: Hit Validation Using Renilla Luciferase Read-Out. Conditions: Huh7 NPC1 promoter Renilla luciferase reporter, 24 h; series mostly up to 76.9 µM. The source says:
Niemann Pick Type C (NPC) is a rare neurodegenerative lipidosis that is characterized by lipid storage in the endosomal/lysosomal system. Treatment modalities for this devastating disease are currently non-existent due to the severe obstacles associated with accessing the central nervous system with proteins or genes. The majority of mutations causing NPC disease are missense mutations that are distributed throughout the length of the NPC1 protein, with the most prevalent being the I1061T allele. Although NPC1 mutant proteins may be functional, they are typically trapped in the ER due to misfolding. […] We have developed and optimized a cell based renilla luciferase reporter assay in 1536 well format for the identification of up-regulators of the mutant NPC1 promoter. This assay presents data on the validation of hits from the primary screen, which used a firefly luciferase read-out. NIH Chemical Genomics Center [NCGC] NIH Molecular Libraries Probe Production centers Network [MLPCN] MLPCN Grant: MH089375 Assay Submitter (PI): Yiannis A. Ioannou
Huh7 cells stably expressing NPC promoter-luciferase will be seeded at 1,500 cells/well in 5 uL in 1,536-well white opaque plates with 23 nL/well of compound in DMSO solution. The assay plates will be incubated at 37 deg C for 24 hours, after which 3 uL/well BriteLite plus luciferase detection reagent mixture (Perkin Elmer) will be added. Luminescence signal will be measured in a ViewLux plate reader (Perkin Elmer) after a 10 minute incubation at the room temperature.
As for `COc1cccc(CCNCc2ccc(SC)cc2)c1`, the outcome was inactive. For `CCC(=NCc1cccnc1)c1c(O)n(-c2ccccc2)c(=O)[nH]c1=O` the value was “inactive”; for `O=C1c2ccccc2C(=O)N1Cc1nc2ccccc2c(=O)n1-c1cccnc1`, “inactive”.

As to `CN1CCc2cc3c(c4c2C1Cc1ccccc1-4)OCO3` (stereo not given), the outcome was inactive. For `Cc1cccn2c(NCC3CCCO3)c(C(C)C)nc12` (stereo not given) the value was “inactive”.
